# Experimental data published in the supplement of paper PMC12282887.
# ± gives the standard deviation of the averaged measurements.
# Legend:
# Assay in all cases: promoter activity interaction Z-score (Lux/OD deviation from empty-vector control); higher = stronger promoter induction by the compound
# [1] = system: E. coli BW25113 ompFp lux reporter
# Outline: (§1)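 At 37°C, E. coli BW25113 reporter cultures in 40 µl LB Lennox in 384-well plates were read for OD600 and luminescence every 30 min for 12 h. Windows were 0–8 h for wild type and 1–9 h for deletion strains, and wells under 10% of the median growth value were removed. The score is the Z-transformed residual of growth-normalised luminescence against a control fit.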
# [2] = system: E. coli BW25113 robp lux reporter
# Outline: as §1
# [3] = system: E. coli BW25113 soxSp lux reporter
# Outline: as §1
# [4] = system: E. coli BW25113 tolCp lux reporter
# Outline: as §1
# [5] = 51.6 µg/ml, genetic background: wild type
# [6] = 51.6 µg/ml, genetic background: ΔmarA
# [7] = 51.6 µg/ml, genetic background: Δrob
# [8] = 51.6 µg/ml, genetic background: ΔsoxS
# [9] = 103.1 µg/ml, genetic background: wild type
# [10] = 103.1 µg/ml, genetic background: ΔmarA
# [11] = 103.1 µg/ml, genetic background: Δrob
# [12] = 103.1 µg/ml, genetic background: ΔsoxS
# [13] = 12.9 µg/ml, genetic background: wild type
# [14] = 12.9 µg/ml, genetic background: ΔmarA
# [15] = 12.9 µg/ml, genetic background: Δrob
# [16] = 12.9 µg/ml, genetic background: ΔsoxS
# [17] = 25.8 µg/ml, genetic background: wild type
# [18] = 25.8 µg/ml, genetic background: ΔmarA
# [19] = 25.8 µg/ml, genetic background: Δrob
# [20] = 25.8 µg/ml, genetic background: ΔsoxS
compound,measurement,setting,value
CC(C)Cc1ccc(C(C)C(=O)O)cc1 (stereo unspecified) [Ibuprofen],promoter activity interaction Z-score,[1]; [5],0.353 ± 0.34
same,promoter activity interaction Z-score,[1]; [6],0.469 ± 0.28
same,promoter activity interaction Z-score,[1]; [7],0.418 ± 0.24
same,promoter activity interaction Z-score,[1]; [8],0.0995 ± 0.085
same,promoter activity interaction Z-score,[1]; [9],0.349 ± 0.46
same,promoter activity interaction Z-score,[1]; [10],1.78 ± 0.81
same,promoter activity interaction Z-score,[1]; [11],0.954 ± 1.3
same,promoter activity interaction Z-score,[1]; [12],-0.0643 ± 0.52
same,promoter activity interaction Z-score,[2]; [13],0.839 ± 0.9
same,promoter activity interaction Z-score,[2]; [14],0.214 ± 0.091
same,promoter activity interaction Z-score,[2]; [15],0.6 ± 0.66
same,promoter activity interaction Z-score,[2]; [16],0.59 ± 0.11
same,promoter activity interaction Z-score,[2]; [17],1.19 ± 0.31
same,promoter activity interaction Z-score,[2]; [18],2.36 ± 0.11
same,promoter activity interaction Z-score,[2]; [19],0.557 ± 0.45
same,promoter activity interaction Z-score,[2]; [20],-0.577 ± 0.45
same,promoter activity interaction Z-score,[2]; [5],0.25 ± 0.22
same,promoter activity interaction Z-score,[2]; [6],-0.675 ± 0.18
same,promoter activity interaction Z-score,[2]; [7],0.24 ± 0.11
same,promoter activity interaction Z-score,[2]; [8],-0.0538 ± 0.089
same,promoter activity interaction Z-score,[2]; [9],0.337 ± 0.38
same,promoter activity interaction Z-score,[2]; [10],0.9946 ± 0.0074
same,promoter activity interaction Z-score,[2]; [11],0.346 ± 0.75
same,promoter activity interaction Z-score,[2]; [12],0.183 ± 1.1
same,promoter activity interaction Z-score,[3]; [13],0.233 ± 0.39
same,promoter activity interaction Z-score,[3]; [14],-0.0514 ± 0.082
same,promoter activity interaction Z-score,[3]; [15],-0.201 ± 0.088
same,promoter activity interaction Z-score,[3]; [16],0.159 ± 0.065
same,promoter activity interaction Z-score,[3]; [17],0.503 ± 0.48
same,promoter activity interaction Z-score,[3]; [18],0.0892 ± 0.08
same,promoter activity interaction Z-score,[3]; [19],-0.0188 ± 0.046
same,promoter activity interaction Z-score,[3]; [20],-0.109 ± 0.058
same,promoter activity interaction Z-score,[3]; [5],0.0184 ± 0.19
same,promoter activity interaction Z-score,[3]; [6],-0.0994 ± 0.11
same,promoter activity interaction Z-score,[3]; [7],0.111 ± 0.19
same,promoter activity interaction Z-score,[3]; [8],-0.0346 ± 0.014
same,promoter activity interaction Z-score,[3]; [9],-0.0139 ± 0.16
same,promoter activity interaction Z-score,[3]; [10],-0.0609 ± 0.081
same,promoter activity interaction Z-score,[3]; [11],-0.164 ± 0.23
same,promoter activity interaction Z-score,[3]; [12],-0.245 ± 0.15
same,promoter activity interaction Z-score,[4]; [13],-0.813 ± 0.87
same,promoter activity interaction Z-score,[4]; [14],0.0288 ± 1.6
same,promoter activity interaction Z-score,[4]; [15],-0.78 ± 0.64
same,promoter activity interaction Z-score,[4]; [16],-0.147 ± 0.44
same,promoter activity interaction Z-score,[4]; [17],0.563 ± 0.048
same,promoter activity interaction Z-score,[4]; [18],0.78 ± 1.2
same,promoter activity interaction Z-score,[4]; [19],-0.284 ± 1.6
same,promoter activity interaction Z-score,[4]; [20],-0.361 ± 0.24
same,promoter activity interaction Z-score,[4]; [5],-0.451 ± 0.093
same,promoter activity interaction Z-score,[4]; [6],-0.139 ± 0.2
same,promoter activity interaction Z-score,[4]; [7],0.442 ± 1.5
same,promoter activity interaction Z-score,[4]; [8],-0.22 ± 0.31
same,promoter activity interaction Z-score,[4]; [9],0.199 ± 1.1
same,promoter activity interaction Z-score,[4]; [10],0.757 ± 1.8
same,promoter activity interaction Z-score,[4]; [11],-0.377 ± 0.11
same,promoter activity interaction Z-score,[4]; [12],-0.341 ± 0.63
